PPC-1+TRAIL kill = compounds killing PPC-1 cancer cells with TRAIL present, primary screen, TRAIL potentiator project, ATPLite luminescence, uHTS. PPC-1 cells + TRAIL, ATPLite viability luminescence. cell killing (% activity), % at 4 µM or 5 µM. actives 0.41% (n = 220,000);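 active means cell killing above 50% in the first pass at 4 µM, then a duplicate retest at 5 µM averaging 50% or more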;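 further: plate controls were cells with TRAIL plus DMSO for no effect and medium-only wells lacking cells for full effect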
TRAIL sens C8 = viability loss with TRAIL in NB7+C8 cells, primary screen, TRAIL sensitizer project, cell-based, ATPlite luminescence; AID 624354, 2012; actives 1% (n = 360,000); inhibition (viability loss, TRAIL sensitization), % at 10 µM;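 active means compounds causing at least 50% loss of cell viability in the single-dose screen, relative to plate controls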
SENP8 block-1 = SENP8 protease inhibitors, primary screen, biochemical, luminescence; Sentrin-specific protease 8 (Homo sapiens), Q96LD8; purified SENP8, Z-RLRGG-aminoluciferin cleavage; inhibition, % at 10 µM; actives 1.2% (n = 330,000); in the data active means inhibition above about 50%
SENP7 block = SENP7 protease inhibitors, primary screen, biochemical, luminescence, uHTS | Sentrin-specific protease 7 (Homo sapiens), Q9BQF6 | recombinant SENP7, Z-RLRGG-aminoluciferin luminescence, 40 min | inhibition, % at 5 µM | actives 1.5% (n = 330,000) | AID 434973, 2010;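 active means inhibition above about 50% at the single test dose, limit read from the data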;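 further: plate controls were DMSO with enzyme for no effect and no enzyme buffer wells for full effect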
Target sequence (Q9BQF6 706-1050 limits assumed): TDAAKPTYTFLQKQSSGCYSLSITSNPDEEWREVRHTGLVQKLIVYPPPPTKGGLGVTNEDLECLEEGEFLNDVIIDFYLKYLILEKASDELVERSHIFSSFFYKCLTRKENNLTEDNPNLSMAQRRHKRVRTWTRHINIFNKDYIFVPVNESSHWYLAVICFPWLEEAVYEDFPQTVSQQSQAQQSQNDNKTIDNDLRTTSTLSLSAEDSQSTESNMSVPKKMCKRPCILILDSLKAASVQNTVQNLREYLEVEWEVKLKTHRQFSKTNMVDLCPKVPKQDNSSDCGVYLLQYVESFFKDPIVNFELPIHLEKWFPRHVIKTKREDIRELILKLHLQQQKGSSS
SENP8 block-2 = human SENP8 protease inhibitors, primary screen, biochemical, fluorescence, Nedd8 protein substrate, uHTS. Sentrin-specific protease 8 (Homo sapiens), Q96LD8. recombinant SENP8. inhibition, % at 20 µM. actives 0.64% (n = 360,000). AID 602440, 2012; in the data active means inhibition mostly above about 40%, no sharp cut-off; inactive means mostly below about 27%
SENP6 block = SENP6 protease inhibitors, primary screen, biochemical, luminescence, uHTS | actives 1.8% (n = 330,000) | Sentrin-specific protease 6 (Homo sapiens), Q9GZR1 | Recombinant SENP6 catalytic domain, aminoluciferin luminescence | inhibition, % at 10 µM;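 active means inhibition above about 50% at the single tested dose, limit read from the data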;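 further: plate controls were DMSO wells with enzyme for no effect and DMSO wells lacking enzyme for full effect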
PPC-1 tox = cytotoxicity in PPC-1 cells, confirmation, cytotoxicity control for TRAIL apoptosis potentiator project, cell-based, ATP content luminescence | shares compounds with PPC-1+TRAIL kill | PPC-1 viability, ATPlite luminescence, overnight | cytotoxicity, % at 5 µM | actives 50% (n = 1,200);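 active means reconfirmed compounds whose average cytotoxicity reaches 50% or more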;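 further: 0% = DMSO-treated cells and 100% = wells holding medium but no cells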
* hit, by the source's call; i = inactive; nt = no result shown. Shown are actives, neighbours in structure and some others; about 3% of the full set was active somewhere.

SMILES	PPC-1+TRAIL kill	TRAIL sens C8	SENP8 block-1	SENP7 block	SENP8 block-2	SENP6 block	PPC-1 tox
Cc1cc2nc(-c3ccccc3O)[nH]c2cc1C	nt	45	nt	nt	-495	nt	nt
O=C(N/N=C/c1cc(O)ccc1[N+](=O)[O-])c1ccc2c(c1)OCCO2	80*	89*	-9	6	6	-11	83*
COc1c(Cl)cnn(-c2ccc(C)cc2)c1=O	19	8	2	-4	8	-5	nt
Cc1ccc(NC(=O)CCC(=O)NNC(=O)c2ccccc2[N+](=O)[O-])c(C)c1	-10	-2	6	-2	11	9	-7
Cc1nc(NC(=O)COc2ccccc2)sc1C(=O)Nc1cccc(Cl)c1	-20	13	2	47	-40	-2	nt
N#CCc1c(C#N)c(N)nc(N2CCN(Cc3ccc4c(c3)OCO4)CC2)c1C#N	-8	-12	-3	-1	-79	-5	-1
CC(=O)NC(c1ccc(F)c(F)c1)c1nc(-c2ccccc2)cs1 (centres undefined)	nt	-9	nt	nt	-23	nt	nt
O=C1CCC(=O)N1c1nc2nc(-c3ccccc3)cc(-c3ccccc3)n2n1	11	3	7	-3	i	8	-6
Cc1ccc(NC(=O)C2(NC(=O)c3ccccn3)CCCCC2)cc1Br	32	-7	-5	-8	8	-20	nt
O=C(CCCCCNC(=O)N1CCn2c1nc1ccccc12)NCCc1ccccc1	nt	2	-3	1	4	1	nt
COc1ccc(/C=N/Nc2nc3ccccc3s2)cc1O	40	44	nt	nt	-248	nt	40
CCOc1ccc(-c2cc(C(=O)N3CCN(C)CC3)c3ccccc3n2)cc1	72*	75*	-1	4	-370	0	67*
Cc1cc(NC(=O)c2ccc3c(c2)OCCO3)ccc1NC(=O)c1ccco1	51*	63*	2	14	5	24	50
CCCn1c(=O)n(C)c(=O)c2c(SCC(=O)Nc3cc(C)on3)nc(C(C)(C)C)nc21	nt	8	0	5	8	-1	nt
O=C(O)CCN1C(=O)/C(=C/c2ccc(-c3nc4ccccc4s3)o2)SC1=S	-2	-4	-5	8	6	7	nt
CC1=NC(=O)C(N=Nc2cccc(C(=O)O)c2)N1c1ccccc1 (centres undefined)	20	3	-14	-6	22	2	nt
Clc1ccc(OCc2nc3ccccc3[nH]2)cc1	33	37	56*	82*	-3	72*	36
O=C1C(Cl)=C(NCCN2CCCCC2)C(=O)c2ccccc21	48	92*	30	20	76*	37	46
CC(=O)C1=CCC(c2ccccc2)N(Cc2ccccc2)C1 (centres undefined)	nt	-9	nt	nt	12	nt	nt
Cc1ccc(-c2nnc(SCC(=O)Nc3ccccc3F)o2)cc1	76*	72*	-2	0	-2	-3	70*
Cc1ccc2c(c1)N(CC(=O)NCC(C)c1ccccc1)C(=O)c1cccnc1O2 (centres undefined)	nt	1	-12	-2	-8	-1	nt
Cc1nn(CC(=O)NCCCN2CCC(Cc3ccccc3)CC2)c(=O)c2cc(-c3ccccc3)nn12	nt	23	10	1	15	-1	nt
CNC(=O)c1cc2c(ccc3ccccc32)o1	41	1	-2	4	-162	-5	nt
Cc1[nH]n(-c2ccccc2)c(=O)c1/C=N/NC(=O)c1cccc(F)c1	nt	34	-3	5	13	12	nt
CC1(C)Cc2nc3sc(C(=O)NCCO)c(N)c3cc2CO1	8	-4	-4	3	-82	-10	8
O=C(O)CCC(=O)Nc1ccccc1C(=O)N1CCN(c2ccc(Cl)cc2)CC1	15	2	2	4	12	16	nt
CN1CCC(=NNC(=O)C(=O)NC2CCCCC2)CC1	-6	-18	-2	5	7	-16	nt
